The values that follow come from PubChem BioAssay (NCATS).

Where “and” joins values, the source holds several entries; their conditions need not be identical. Equal values may be shown once. Results filed as inconclusive are left out. Calls of active or inactive are those of the source. Unless noted, calls follow the shape of the dose curve; as a rule, active = well fitted curve in the direction sought with a large enough effect; inconclusive = small, poorly fitted or top-dose-only effect, or another doubt; inactive = no such curve, though single readings can be large; an effect the other way counts as inactive or inconclusive.

Test [1] in a line: Confirmation and Secondary Assay for Modulators of Hemoglobin Beta Chain Splicing at IVS2 654 locus (AID 910).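 Also: HeLa cells stably carrying EGFP split by mutant beta-globin IVS2-654 intron; % of control where 0% means no effect.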 The following applies: HeLa EGFP-654 splicing reporter, GFP fluorescence, 48 h; series mostly up to 46.1 µM. In a few lines:
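HeLa cells stably expressing EGFP interrupted by β-globin IVS2-654 intron, seeded overnight in Opti-MEM/2% FCS, then treated 2 days at 37 °C. Restored splicing read as total peak GFP intensity per well by laser scanning cytometry (488 nm excitation, 500–520 nm emission); 500 nM antisense PNA as control.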

The nature of test [2]: qHTS Assay for Identification of Small Molecule Agonists for Thrombopoietin (TPO) Signaling Pathway (AID 917). Also: potency is read from the fitted curve at half-maximal effect. The following applies: TPO signaling pathway reporter cells, agonist qHTS; series mostly up to 38.5 µM. The method in brief: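 Activators of TPO signaling were sought in murine Ba/F3 cells transfected with the human receptor, using a luciferase gene driven by the Glycoprotein IIb promoter; 24-hr compound exposure at 37 C alongside 26 pM TPO, in IL-3-free medium.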

Test [3] concerns the target Muscarinic acetylcholine receptor M1 (Rattus norvegicus) (UniProt P08482). Description: qHTS Assay for Antagonists of Acetylcholine Muscarinic M1 Receptor: Kinetic Measurement of Intracellular Calcium Response (AID 943). Also: nearly all actives have a fitted effect of over 75% in size. Also: potency is read from the fitted curve at half-maximal effect. The following applies: M1-expressing cells, kinetic intracellular calcium fluorescence; series mostly up to 35.3 µM. The method in brief: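 Intracellular calcium flux, recorded with Fluo-4 in a kinetic plate reader, served as signal; the response to carbachol at EC80 (100 nM final) was taken as maximal over minimal fluorescence after a 10 min compound pre-incubation in rat M1-CHO cells.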

Test [4] has the same target. Kind of test: qHTS Assay for Antagonists of Acetylcholine Muscarinic M1 Receptor: Measurement of IP-One Response (AID 944). Also: nearly all actives have a fitted effect of over 75% in size. Also: potency is read from the fitted curve at half-maximal effect. Conditions: CHO-M1 cells, IP-One HTRF, antagonist mode; series mostly up to 46.1 µM. The method in brief:
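Steps: plate transfected CHO-M1 cells overnight; add test compound, 10 min; add carbachol (200 nM, EC80) in stimulation buffer with LiCl; incubate 30 min; add labelled IP1 tracer and anti-IP1 antibody in lysis buffer; read HTRF after 10 min.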

The target in test [5] is Pyruvate kinase (Leishmania mexicana) (UniProt Q27686). Kind of test: qHTS Validation Assay for Inhibitors of Leishmania Mexicana Pyruvate Kinase (AID 945). Also: potency is read from the fitted curve at half-maximal effect. The following applies: purified L. mexicana pyruvate kinase, enzyme activity, E451W mutant enzyme; series mostly up to 57.5 µM. In a few lines: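 Eight-point qHTS titrations in triplicate, data normalized to DMSO neutral control. Reaction: 0.2 nM LmPYK E451W mutant, 0.5 mM PEP, 0.1 mM ADP, 7 mM MgCl2, pH 7.2, one hour at room temperature; luminescent ATP detection.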
Sequence of Pyruvate kinase (Leishmania mexicana) (Q27686 2-499 E452W): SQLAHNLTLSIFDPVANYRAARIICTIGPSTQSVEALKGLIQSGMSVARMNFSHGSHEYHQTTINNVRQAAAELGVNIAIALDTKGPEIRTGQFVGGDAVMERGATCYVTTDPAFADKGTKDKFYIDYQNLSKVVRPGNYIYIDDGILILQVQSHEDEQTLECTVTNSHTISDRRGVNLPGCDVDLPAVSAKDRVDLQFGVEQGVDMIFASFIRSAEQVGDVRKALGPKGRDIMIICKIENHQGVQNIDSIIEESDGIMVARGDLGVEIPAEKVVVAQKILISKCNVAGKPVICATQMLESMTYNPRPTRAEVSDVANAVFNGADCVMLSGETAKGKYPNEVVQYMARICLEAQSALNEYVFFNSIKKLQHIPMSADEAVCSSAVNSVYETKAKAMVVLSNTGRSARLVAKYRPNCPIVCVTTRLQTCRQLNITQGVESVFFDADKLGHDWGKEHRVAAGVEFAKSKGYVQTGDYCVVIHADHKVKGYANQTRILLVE

Test [6] is described as follows: qHTS Assay for Identification of Small Molecule Agonists for Hypoxia Response Element Signaling Pathway (AID 914; active = well fitted activation curve with a large enough effect in the signal ratio, with a control signal flat, not every such curve was filed as active; the % refers to the signal ratio; also: % of control where 0% means no effect). Conditions: ME-180 (cervical carcinoma) HRE-bla reporter, beta-lactamase ratio, CoCl2, 17 h; hits give high values. In a few lines:
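HRE-bla ME-180 cells with beta-lactamase reporter under hypoxia response element, compounds with EC50 CoCl2 for 17 hours at 37 C. CCF4 substrate, 460nm/530nm emission ratio gave %Activity; AC50 from titration series.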

The nature of test [7]: Cell Viability - LYMP1-002 - Assay at 16 hr (AID 948). Also: potency is read from the fitted curve at half-maximal effect. The following applies: LYMP1-002 lymphoblastoid cell viability; series mostly up to 92.2 µM. The method in brief: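 LYMP1-002 human lymphoblastoid cells, 2500/well; 5 hr 37 C; cpd 16 hr 37 C; CellTiter-Glo 30 min RT; luminescence (ATP). Concentration-response, Hill-fit AC50. Pos ctrl tetraoctylammonium bromide.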
The target in test [8] is Cytochrome P450 2C19 (Homo sapiens) (UniProt P33261). Kind of test: qHTS Assay for Inhibitors and Substrates of Cytochrome P450 2C19 (AID 899). Also: nearly all actives have a fitted effect of over 60% in size. Also: potency is read from the fitted curve at half-maximal effect. As to activity, negative = inhibition: % is scaled to controls: 0 for no effect and ±100 for the full control effect. The following applies: recombinant CYP2C19, luciferin-H EGE luminescence; series mostly up to 57.1 µM. The method in brief:
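Signal comes from luciferase acting on luciferin released by CYP2C19-mediated hydroxylation of Luciferin-H EGE, 10uM (KM). Assay mix: 5nM enzyme, 50mM KPO4; 60 min at 37C with NADPH regeneration. Data normalized against 57uM ketoconazole.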

Test [9] in a line: MultiTox-Fluor Cytotoxicity Assay - LYMP1-001 - Dead Cells (AID 946).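 Also: cells exposed to compound for 16 h; 0% = DMSO and 100% = tetraoctylammonium bromide.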 Conditions: LYMP1-001 lymphoblastoid cells, dead-cell protease fluorescence; series mostly up to 92.2 µM. In a few lines:
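AC50 from Hill fit of concentration-response; data normalized to DMSO (basal) and 15 uM tetraoctylammonium bromide (100%). LYMP1-001 lymphoblastoid cells, 2500/well, 16 hr compound at 37 C; dead-cell protease fluorescence, Ex/Em 485/520.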

Test [10] is described as follows: qHTS Assay for Identification of Small Molecule Antagonists for Thrombopoietin (TPO) Signaling Pathway (AID 918). Also: potency is read from the fitted curve at half-maximal effect; nearly all actives have a fitted effect of over 60% in size. Conditions: TPO-dependent cell signaling reporter, antagonist mode. The method in brief:
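First, Ba/F3 reporter cells expressing human TPO receptor were held overnight without IL-3. Next, compound and 26 pM TPO were added. After 24 hrs incubation at 37 C, luciferase luminescence under the Glycoprotein IIb promoter was recorded.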

Sequence of Muscarinic acetylcholine receptor M1 (Rattus norvegicus) (P08482 whole entry, looked up): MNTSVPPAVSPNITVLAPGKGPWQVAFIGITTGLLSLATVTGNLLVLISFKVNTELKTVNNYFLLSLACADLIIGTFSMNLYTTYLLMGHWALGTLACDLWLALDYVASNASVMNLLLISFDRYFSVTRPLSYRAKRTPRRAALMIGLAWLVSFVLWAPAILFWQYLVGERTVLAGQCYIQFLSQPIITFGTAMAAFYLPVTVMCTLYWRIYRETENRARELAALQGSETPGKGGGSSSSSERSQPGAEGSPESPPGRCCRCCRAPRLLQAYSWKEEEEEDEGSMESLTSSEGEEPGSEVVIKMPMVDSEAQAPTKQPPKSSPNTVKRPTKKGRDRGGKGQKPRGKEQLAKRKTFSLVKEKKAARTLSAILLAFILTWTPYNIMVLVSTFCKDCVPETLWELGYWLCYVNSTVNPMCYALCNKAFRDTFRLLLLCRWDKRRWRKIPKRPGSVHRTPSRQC
Sequence of Cytochrome P450 2C19 (Homo sapiens) (P33261 whole entry, looked up): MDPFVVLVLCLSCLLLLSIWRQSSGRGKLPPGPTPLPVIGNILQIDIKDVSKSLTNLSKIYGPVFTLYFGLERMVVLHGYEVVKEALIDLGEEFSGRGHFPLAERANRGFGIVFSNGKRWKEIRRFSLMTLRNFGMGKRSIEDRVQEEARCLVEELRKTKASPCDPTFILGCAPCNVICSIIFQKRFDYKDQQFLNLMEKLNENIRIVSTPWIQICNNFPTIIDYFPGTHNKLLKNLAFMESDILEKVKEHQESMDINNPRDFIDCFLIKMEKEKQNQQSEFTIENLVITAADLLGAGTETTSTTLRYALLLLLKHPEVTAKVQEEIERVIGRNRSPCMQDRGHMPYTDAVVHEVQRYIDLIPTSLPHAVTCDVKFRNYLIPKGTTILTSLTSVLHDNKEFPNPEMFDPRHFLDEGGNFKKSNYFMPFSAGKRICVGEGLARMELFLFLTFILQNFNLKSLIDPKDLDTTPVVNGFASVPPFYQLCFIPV

Turning to `COc1ccc2[nH]cc(CCN)c2c1`, the call in test [1] was inactive. In addition, the Potency entry in [2], in test [3], in test [4] and in test [5] was “inactive” throughout.

Take `CC(N)Cc1ccc(O)cc1` (centres undefined): the call in test [1] was inactive.

Consider `C[N+](C)(C)CCOC(=O)CBr`, for which, in [6], the activation is 16.2% (inactive). Also, the Potency entry in [2], in [4] and in [5] was “inactive” each time.

For the compound `[Cl-].[Cl-].[Hg+2]`, in test [1], the outcome was inactive. Further, in test [7], the Potency was 10 µM (active).

Regarding `CCC1(C)CC(=O)NC(=O)C1`, the Potency result in test [8] was “inactive”.

Consider `NC(Cc1ccc(N(CCCl)CCCl)cc1)C(=O)O` (centres undefined), for which the compound was called inactive in [1].

Consider `N#CCCN`, for which the activation in [6] is 19.4% (inactive). Further, the Potency entry in [2], in test [3], in [4] and in test [5] was “inactive” throughout.

On to `O=[N+]([O-])c1cc(O)c(O)c([N+](=O)[O-])c1`, for which the Potency entry in [8], in test [2], in test [3], in test [4] and in test [5] was “inactive” each time. In addition, the compound was classed as inactive in test [1].

For the compound `O=[N+]([O-])c1ccc2nc(N3CCNCC3)ccc2c1`, the Potency result in test [8], in test [4] and in [5] was “inactive” in each case. Also, the activation in [6] is -10.4% (inactive).

On to `Cc1[nH]c2ccc(O)cc2c1CCN`, for which the Potency in [8] was 7.94 µM (active). Further, the Potency result in test [2], in test [3], in test [4] and in test [5] was “inactive” throughout.

With `O=S1(=O)N(CCN2CC=C(c3c[nH]c4cc(F)ccc34)CC2)c2cccc3c2N1CCC3`, the figures for the Potency in test [8], in [3] and in [4] were 6.31 µM (active), 15.8 µM (active) and 14.1 µM (active), respectively. In [5], the Potency result was “inactive”.

`ClC1C(Cl)C(Cl)C(Cl)C(Cl)C1Cl` (centres undefined): the call in test [1] was inactive.

As for `O=c1c2ccccc2[se]n1-c1ccccc1`, the Potency is 1.58 µM (active) and 126 nM (active) in test [8]; 10 µM (active) in test [5]. The Potency result in [3] and in test [4] was “inactive” each time.

For `C=CCC1(C(C)CCC)C(=O)N=C(S)NC1=O` (centres undefined), in test [1], the compound was called inactive.

For `CC(C)(C)c1cc(O)ccc1O`, the activity, negative = inhibition in test [8] was -31.1% [at 11.4 µM] (inactive). Besides, the Potency result in test [9] and in test [7] was “inactive” in each case.

Regarding `CCS(=O)(=O)Nc1cccc(C(=C2CCCCC2)c2cnc[nH]2)c1`, the Potency in test [8] was 0.0079 µM (active). Besides, the Potency result in test [2], in test [4] and in [5] was “inactive” throughout.

Turning to `OC1CCCCC1N1CCC(c2ccccc2)CC1` (centres undefined), the compound was called inactive in test [1].

For `NCCCP(=O)(O)O`, the activation in test [6] was -8.81% (inactive). In addition, the Potency entry in test [2], in [3] and in test [5] was “inactive” each time.

Take `Clc1ccc(Cl)cc1`: in test [1], the result was inactive.

`Cc1c2ccncc2c(C)c2c1[nH]c1ccccc12`: the Potency is 6.31 µM (active) and 3.16 µM (active) in test [8]; 10 µM (active) in [10]; 25.1 µM (active) in test [4]. Besides, the Potency result in test [3] and in test [5] was “inactive” in each case.

`O=C1CCO1`: in test [1], the call was inactive. The Potency result in test [9] and in test [7] was “inactive” in each case.

Turning to `c1ccc2c(c1)[I+]c1ccccc1-2`, the Potency is 501 nM (active) and 63.1 nM (active) in test [8]; 0.0398 µM (active) in test [10]. For the same compound, the Potency result in test [4] and in test [5] was “inactive” each time.

`COc1ccc2c(c1OC)C(=O)OC2C1c2cc3c(cc2CCN1C)OCO3` (centres undefined): in test [1], the outcome was inactive. For the same compound, the Potency entry in test [9] and in [7] was “inactive” each time.

In the case of `O=c1ccc2[nH]cc(C3=CCNCC3)c2[nH]1`, the Potency in test [8] is 0.126 µM (active).

Regarding `[N-]=[N+]=CC(=O)OCC(N)C(=O)O` (centres undefined), the result in [1] was inactive.

As to `C[CH2][Hg][S]c1ccccc1C(=O)O`, the result in test [1] was inactive.

For `O=C1C=CC(=O)C=C1`, the Potency result in test [8], in [2], in test [3], in test [4], in test [5] and in [9] was “inactive” throughout. In [7], the Potency entry is “inactive”.

Consider `Nc1ccc(CCN2CCN(c3cccc(C(F)(F)F)c3)CC2)cc1`, for which the Potency in test [8] is 7.94 µM (active); in [3] it was 11.2 µM (active). In test [6], the activation was -27.7% (inactive). In addition, the Potency entry in [5] was “inactive”.

On to `CN1C2CCC1CC(OC(c1ccccc1)c1ccccc1N)C2` (centres undefined), for which, in [1], the compound was called inactive.

Regarding `CCCC(C)C1(CC)C(=O)NC(=O)NC1=O` (centres undefined), in test [1], the outcome was inactive.

As for `COc1ccc(OC)c(C(O)C(C)N)c1` (centres undefined), the result in test [1] was inactive.

For `CCCn1c(C)c(C(=O)c2ccc3ccccc3c2)c2ccccc21`, the values for the Potency in test [8] and in [2] were 7.94 µM (active) and 10 µM (active), respectively. For the same compound, the Potency entry in [4] and in [5] was “inactive” throughout.

For the compound `CN(N=O)c1ccc(O)c(O)c1`, the Potency result in test [8], in [2], in [4] and in test [5] was “inactive” each time.

Regarding `O=P(O)(O)C(Cl)(Cl)P(=O)(O)O`, the Potency entry in test [8], in test [2], in test [3], in [4] and in [5] was “inactive” in each case.

Regarding `c1ccc2c(N3CCNCC3)cccc2c1`, the Potency result in test [2] and in [5] was “inactive” each time.

Turning to `N[C@@H](Cn1oc(=O)[nH]c1=O)C(=O)O`, the Potency entry in [2], in test [4] and in [5] was “inactive” in each case.

`Clc1cc(I)cc(Cl)c1NC1=NCCN1`: the Potency entry in test [2], in test [4] and in test [5] was “inactive” throughout. Further, the Potency in [3] is 15.8 µM (active).

Turning to `C[N+]1(C)CCN(c2ccccc2)CC1`, the Potency entry in test [2] and in [5] was “inactive” each time.

Turning to `NCCc1ccc(S(=O)(=O)F)cc1`, the Potency entry in test [2], in test [4] and in [5] was “inactive” throughout.

On to `CC(C)(C)c1cc(C=C(C#N)C#N)cc(C(C)(C)C)c1O`, for which the Potency in test [10] is 1.58 µM (active); in [4], 1.41 µM (active). Moreover, the Potency entry in test [5] was “inactive”.

With `C[N+](C)(C)CC#CCOC(=O)Nc1cccc(Cl)c1`, the Potency entry in test [2], in test [3], in [4] and in test [5] was “inactive” each time.

On to `CC(C)NP(=O)(NC(C)C)OP(=O)(NC(C)C)NC(C)C`, for which the Potency result in [2], in [4] and in [5] was “inactive” each time.

Turning to `NC(N)=NOCC[C@H](N)C(=O)O`, the Potency result in test [2], in test [4] and in test [5] was “inactive” each time.
